Bioassay records deposited in PubChem by Johns Hopkins Ion Channel Center.
Rows were chosen to be rich in hits. Some 1.6% of all compounds tested hit in one or more screens of this group.
KCNQ2 pot: KCNQ2 (rat) channel potentiation | CHO-K1 KCNQ2, FluxOR thallium flux fluorescence; hits give high values | B-score at 10 µM | hit rate 0.54% among 310,000;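 active = fluorescence ratio B-score at least 3 SD of library B-scores, with initial fluorescence B-score within 3 of them, cut at about 5.3 in these data; same plate scores as AID 2156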;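 also: B-score of peak minus minimum over baseline fluorescence ratio after K+ and Tl+ stimulus; positive B-score means potentiation of KCNQ2 with more thallium influx and brighter signal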
KCNQ2 inh: blocks the rat KCNQ2 potassium channel. B-score at 10 µM. O88943. CHO-K1 KCNQ2, FluxOR thallium flux, 20 min; hits give low values. hit rate 1.1% among 310,000. AID 2156;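 active = fluorescence ratio B-score at most minus 3 library SDs, with starting brightness B-score within 2 library SDs, cut at about -5.5 in these data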
Kir21 conf inh: confirmation of mouse Kir2.1 potassium channel inhibitors; Kir2.1-expressing cells, FluxOR thallium flux fluorescence; hits give low values; hit rate 41% among 2,300; shares compounds with KCNQ2 pot; AID 2032; Tl flux remaining, % of negative control (hits give low values), % at 10 µM;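 active = Primary-screen hit whose thallium flux fell at least 3 control SD below untreated wells in both duplicates, with normal baseline fluorescence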;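 also: 0% = blank wells without stimulus and 100% = stimulated no-compound controls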
HEK293 Tl flux: alters thallium flux in parental HEK293 cells, Kir2.1 counter-screen. shares compounds with KCNQ2 pot. FluxOR thallium flux fluorescence; 0% = unstimulated blank wells. FluxOR signal as % of negative control (100 = no effect), % at 10 µM. hit rate 19% among 2,300. AID 2105;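 active = dye signal at least 3 control SD above or below untreated wells in both duplicates, raw fluorescence within 3, either direction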;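 also: percent is based on the flux ratio of peak minus minimum fluorescence over baseline F0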
CHO-K1 ctr: parental CHO-K1 activity in KCNQ2 potentiator counter-screen; AID 2282; shares compounds with KCNQ2 pot; hit rate 43% among 1,200; activity increase over 3SD of controls, % at 10 µM; parental CHO-K1 cells, FluxOR thallium flux fluorescence; zero = vehicle mean+3SD, 100% = vehicle-minus-blank window;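 active = signal rise of at least 3 SD above the untreated control mean, in both duplicate wells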;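 also: counter screen of KCNQ2 potentiator hits so any rise reflects channel-independent effects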
KCNQ1 pot spec: human KCNQ1 counter-target activity of KCNQ2 potentiators; CHO KCNQ1 stable, FluxOR thallium flux fluorescence; beyond 3SD, as % of vehicle-control signal; activation over 3SD threshold, % at 10 µM; hit rate 28% among 1,200; shares compounds with KCNQ2 pot;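 active = fluorescence ratio rise of at least 3 SD of vehicle wells above their mean, in both replicate wells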;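 also: 0% = vehicle mean plus 3 SD and 100% = vehicle minus unstimulated blank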
KCNQ2 pot confirm: rat KCNQ2 channel potentiator confirmation; hit rate 68% among 1,200; shares compounds with KCNQ2 pot; potentiation, less the hit threshold, % at 10 µM; CHO-KCNQ2 cells, FluxOR thallium flux fluorescence;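 active = fluorescence ratio rising 3 SD or more over the vehicle control mean in both replicates, plus primary screen hit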;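 also: peak minus minimum thallium fluorescence divided by baseline after K/Tl stimulus; 0% = vehicle mean plus 3 SD and 100% = vehicle minus unstimulated blank difference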
Kir2-1 sel: mouse Kir2.1 off-target activity of KCNQ2 potentiators; shares compounds with KCNQ2 pot; HEK293 Kir2.1, FluxOR thallium flux fluorescence; activity over 3SD threshold, % at 10 µM; hit rate 2% among 1,200;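 active = fluorescence ratio rise of at least 3 SD above the vehicle-control mean, seen in both replicates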;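 also: 0% = vehicle mean plus 3 SD and 100% = vehicle minus no-stimulus blank window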
KCNQ2 W236L MoA: potentiates the retigabine-insensitive rat KCNQ2 W236L mutant channel; shares compounds with KCNQ2 pot; CHO KCNQ2-W236L, automated patch clamp current; current increase over 3SD of negative controls (%), hits give high values, % at 25 µM; hit rate 10% among 940;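 active = current increase at least 3 SD of the untreated controls above them in both duplicate recordings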
Target sequence (O88943 whole entry W236L, looked up): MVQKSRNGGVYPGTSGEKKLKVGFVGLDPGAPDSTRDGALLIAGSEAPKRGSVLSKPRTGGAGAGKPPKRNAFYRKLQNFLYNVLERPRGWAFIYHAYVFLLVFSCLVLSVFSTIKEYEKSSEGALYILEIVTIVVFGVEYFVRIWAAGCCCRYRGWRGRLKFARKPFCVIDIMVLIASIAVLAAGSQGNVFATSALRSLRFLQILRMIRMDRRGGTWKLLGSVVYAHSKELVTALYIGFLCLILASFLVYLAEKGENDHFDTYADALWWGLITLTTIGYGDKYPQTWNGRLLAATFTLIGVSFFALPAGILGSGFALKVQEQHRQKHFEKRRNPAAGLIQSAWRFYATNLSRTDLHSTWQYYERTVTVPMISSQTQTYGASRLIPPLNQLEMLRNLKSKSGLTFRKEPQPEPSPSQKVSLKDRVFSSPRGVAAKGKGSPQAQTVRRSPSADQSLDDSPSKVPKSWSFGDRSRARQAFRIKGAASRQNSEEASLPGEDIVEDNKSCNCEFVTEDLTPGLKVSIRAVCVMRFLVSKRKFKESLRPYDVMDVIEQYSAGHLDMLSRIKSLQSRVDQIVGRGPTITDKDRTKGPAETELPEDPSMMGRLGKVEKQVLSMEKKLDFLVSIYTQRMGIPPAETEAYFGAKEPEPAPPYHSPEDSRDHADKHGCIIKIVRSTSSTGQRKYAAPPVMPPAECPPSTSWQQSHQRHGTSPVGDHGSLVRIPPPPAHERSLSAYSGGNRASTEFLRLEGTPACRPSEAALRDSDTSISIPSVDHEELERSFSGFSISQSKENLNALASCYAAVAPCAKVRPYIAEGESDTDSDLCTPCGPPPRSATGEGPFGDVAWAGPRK
* = called active by the depositor.

`CCS(=O)(=O)N1CCC(NC(=O)C(Cc2cc(OC)ccc2OC)NC(C)=O)CC1` (stereo not given) gave KCNQ2 pot 0.68, KCNQ2 inh inactive, Kir21 conf inh inactive and HEK293 Tl flux inactive.
For O=C(CSc1nc(-c2ccco2)cc(C(F)(F)F)n1)N1CCN(Cc2ccccc2)CC1 the results were KCNQ2 pot 23*, KCNQ2 inh inactive, Kir21 conf inh inactive, HEK293 Tl flux inactive, CHO-K1 ctr 81*, KCNQ1 pot spec -3, KCNQ2 pot confirm 42*, Kir2-1 sel -47 and KCNQ2 W236L MoA inactive.
CCOC(=O)c1c(C)n(C)c2ccc(OCC(O)CNCCc3ccccc3)cc12 (stereo not given) was read as KCNQ2 pot 0.08 and KCNQ2 inh inactive.
For O=c1[nH]cc(I)cc1I the results were KCNQ2 pot 7.4*, KCNQ2 inh inactive, Kir21 conf inh inactive, HEK293 Tl flux inactive, CHO-K1 ctr 133*, KCNQ1 pot spec 32*, KCNQ2 pot confirm -20 and Kir2-1 sel -36.
`O=[N+]([O-])c1c(Nc2cccc(O)c2)cc(Cl)c2nonc12` gave KCNQ2 pot -16, KCNQ2 inh -16*, Kir21 conf inh inactive and HEK293 Tl flux inactive.
Screening CCN(c1ccccc1)S(=O)(=O)c1ccc(OC)c(NC(=O)COc2ccc(C(C)=O)cc2)c1 returned KCNQ2 pot 0.32 and KCNQ2 inh inactive.
CCC1=NN(C(=O)c2ccccc2O)C(O)(c2ccccc2)C1 (stereo not given) was read as KCNQ2 pot 11*, KCNQ2 inh inactive, Kir21 conf inh inactive, HEK293 Tl flux 148%*, CHO-K1 ctr -13, KCNQ1 pot spec -10, KCNQ2 pot confirm 14*, Kir2-1 sel -37 and KCNQ2 W236L MoA inactive.
`CCCCN1C(=O)C(=Nc2cccc3cnccc23)c2ccccc21` gave KCNQ2 inh inactive, Kir21 conf inh 36%* and HEK293 Tl flux inactive.
CC(=O)Nc1ccccc1NC(=O)c1ccc(C)c(C)c1 was read as KCNQ2 pot 1.6 and KCNQ2 inh inactive.
For O=S(=O)(Cc1ccccc1)NCCc1cccc(Cl)c1 the results were KCNQ2 inh inactive.
For COc1ccc(C(=O)N2CCCCCC2)cc1S(=O)(=O)N1CCOCC1 the results were KCNQ2 pot 0.42 and KCNQ2 inh inactive.
For C=CCNCCCOc1ccc(Cl)cc1C(C)(C)C the results were KCNQ2 inh inactive, Kir21 conf inh 28%* and HEK293 Tl flux inactive.
For C/C(=N\Nc1nncc2ccccc12)c1ccc(C(C)(C)C)cc1 the results were KCNQ2 pot 5.9*, KCNQ2 inh inactive, Kir21 conf inh inactive, HEK293 Tl flux inactive, CHO-K1 ctr 65*, KCNQ1 pot spec -21, KCNQ2 pot confirm -33 and Kir2-1 sel -40.
`Cc1cccc2cc(C(c3nnnn3Cc3ccccc3)N3CCN(C)CC3)c(=O)[nH]c12` (stereo not given) gave KCNQ2 inh inactive.
Screening CCOc1cc(N2CCOCC2)c(OCC)cc1NC(=O)COC(=O)CCOc1ccc(C(C)(C)C)cc1 returned KCNQ2 pot 11*, KCNQ2 inh inactive, Kir21 conf inh inactive, HEK293 Tl flux inactive, CHO-K1 ctr 3.1*, KCNQ1 pot spec -24, KCNQ2 pot confirm -12, Kir2-1 sel -14 and KCNQ2 W236L MoA inactive.
For CCCNC(=O)c1ccc(N2CCC3(CC2)CC(c2cccc(Br)c2)=NO3)c(NC(=O)c2ccc(Cl)c([N+](=O)[O-])c2)c1 the results were KCNQ2 inh inactive.
Screening Cc1ccc(SCCNC(=S)Nc2ccc(C)c(C)c2)cc1 returned KCNQ2 pot 10*, KCNQ2 inh inactive, Kir21 conf inh inactive, HEK293 Tl flux 72%*, CHO-K1 ctr 1.9*, KCNQ1 pot spec 16*, KCNQ2 pot confirm -2, Kir2-1 sel -32 and KCNQ2 W236L MoA inactive.
Screening CC(=O)N1N=C(c2ccccc2)CC1c1ccc(F)cc1 (stereo not given) returned KCNQ2 inh inactive.
Screening O=[N+]([O-])c1cc([N+](=O)[O-])c2cccnc2c1Oc1ccccc1O returned KCNQ2 inh inactive, Kir21 conf inh 62%* and HEK293 Tl flux 65%*.
CN(CCOc1ccc(Br)cc1)CC(O)COc1ccc(C#N)cc1 (stereo not given) was read as KCNQ2 inh inactive.
`Cc1cc(C)c2nc(SC3CCOC3=O)cc(C)c2c1` (stereo not given) gave KCNQ2 pot 0.27 and KCNQ2 inh inactive.
Screening Cc1ccc(C(C)NC(=O)C2CCCC2)c(C)c1 (stereo not given) returned KCNQ2 pot 0.67 and KCNQ2 inh inactive.
CN(Cc1ccccc1)C(=O)NC1CCCCC1 was read as KCNQ2 inh inactive.
For O=C(NCc1cccc(Cl)c1)c1ccc2ccccc2n1 the results were KCNQ2 inh inactive.
For Cc1ccc(NC(=O)c2sc3nc(C)nc(N4CCN(c5ccccn5)CC4)c3c2C)c(C)c1 the results were KCNQ2 inh inactive.
Screening CCOc1ccc(/C=C(\C)C(=O)c2c(C)cc(C)[nH]c2=O)cc1 returned KCNQ2 inh inactive.
For COc1cccc(/C=C/C(=O)OCC(=O)Nc2ccc(Cl)cn2)c1 the results were KCNQ2 pot 1.6 and KCNQ2 inh inactive.
COC(=O)c1c(NC(C)=O)sc2c1CCCC2 was read as KCNQ2 inh inactive.
`O=C(NCc1ccccc1)C1CCC(=O)N(CCCN2CCCC2=O)C1` (stereo not given) gave KCNQ2 pot 0.51 and KCNQ2 inh inactive.
Cc1cccnc1Nc1nc(-c2ccccn2)cs1 was read as KCNQ2 pot 1.9 and KCNQ2 inh inactive.
Cc1cc(OCC(=O)N(Cc2ccccc2)C2CCS(=O)(=O)C2)ccc1Cl (stereo not given) was read as KCNQ2 inh inactive.
